A selection: hits, their analogues and other compounds. The true share with any hit is near 5.2%.
TrxR1 inh = qHTS Assay for Inhibitors of Mammalian Selenoprotein Thioredoxin Reductase 1 (TrxR1): qHTS; Thioredoxin reductase 1, cytoplasmic (Rattus norvegicus), O89049; AID 588453, 2011; Potency, µM (highest dose often 114 µM), hits mostly inhibitors; 390,000 tested, 1% active; recombinant rTrxR1, NADPH fluorescence consumption, selenite substrate; note: nearly all actives have a fitted effect of over 65% in size
Target sequence (O89049 whole entry, looked up): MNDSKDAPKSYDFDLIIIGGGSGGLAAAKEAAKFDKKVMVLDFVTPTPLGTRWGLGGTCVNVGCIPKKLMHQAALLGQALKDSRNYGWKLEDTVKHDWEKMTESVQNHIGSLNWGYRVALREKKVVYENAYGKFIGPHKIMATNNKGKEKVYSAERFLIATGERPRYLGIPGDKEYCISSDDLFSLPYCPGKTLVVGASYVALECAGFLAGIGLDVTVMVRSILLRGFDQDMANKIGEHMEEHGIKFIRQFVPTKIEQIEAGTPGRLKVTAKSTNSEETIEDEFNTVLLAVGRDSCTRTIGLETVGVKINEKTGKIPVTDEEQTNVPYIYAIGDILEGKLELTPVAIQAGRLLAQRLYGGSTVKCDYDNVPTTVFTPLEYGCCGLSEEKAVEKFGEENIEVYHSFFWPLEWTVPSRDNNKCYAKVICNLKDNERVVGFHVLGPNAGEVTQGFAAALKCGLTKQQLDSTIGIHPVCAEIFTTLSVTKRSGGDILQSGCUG
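Rat TrxR1 (90 nM in the dispensed reagent) was pre-reduced with 400 uM NADPH for 5 min at room temperature, then incubated with compound for 15 min. After 400 uM selenite was added, NADPH fluorescence (Ex 340/Em 450 nm) was followed for 8 min.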
PLK1 PBD inh = qHTS for Inhibitors of PLK1-PDB (polo-like kinase 1 - polo-box domain): Primary Screen; Potency, µM, hits mostly inhibitors; Plk1 PBD binding of FITC phosphopeptide, fluorescence polarization; Serine/threonine-protein kinase PLK1 (Homo sapiens), P53350; AID 720504, 2013; 360,000 tested, 2.8% active; note: series mostly up to about 57 µM; nearly all actives have a fitted effect of over 65% in size
Sfp inh = qHTS Assay for Inhibitors of Bacillus subtilis Sfp phosphopantetheinyl transferase (PPTase) | 4'-phosphopantetheinyl transferase ffp (Bacillus subtilis), Q9F4F7 | Biochemical Sfp PPTase activity, qHTS | Potency, µM, most hits filed as inhibitors | 310,000 tested, 3.5% active;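 note: the enzyme is Sfp with the accession as filed and its product quenches rhodamine fluorescence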
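Fluorescence-quenching assay with 15 nM Sfp, 5 uM rhodamine-CoA and 12.5 uM BHQ-2-labelled ybbR peptide in pH 7.6 Hepes/MgCl2 buffer. Enzyme was pre-incubated with compound for 15 min at room temperature. Rate was taken from the 30-min fluorescence change (525/598 nm).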
TrxR1 substrate = qHTS Assay for Substrates of Mammalian Selenoprotein Thioredoxin Reductase 1 (TrxR1): qHTS; 390,000 tested, 0.01% active; AID 588456, 2011; purified TrxR1 substrate turnover, NADPH consumption readout; Potency, µM (top dose mostly 114 µM); note: nearly all actives have a fitted effect of over 50% in size
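Rat TrxR1, dispensed at 90 nM, was prereduced with 400 uM NADPH (final) for 5 min at ~22 deg C, then incubated with compound 15 min before 400 uM selenite. A first-read NADPH fluorescence drop versus no-compound background flagged substrates.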
VDR inhibitor = Inhibitors of the vitamin D receptor (VDR): qHTS; Vitamin D3 receptor (Homo sapiens), P11473; VDR-SRC2-3 peptide fluorescence polarization, 2 h; Potency, µM, hits mostly inhibitors; 400,000 tested, 0.93% active
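Reagent solutions, kept cold and dark, are dispensed first; compounds are then pinned in at 23 nl, plates briefly spun, and incubated 2 h at ambient temperature. Inhibition of VDR–SRC2-3 peptide binding is read by fluorescence polarization.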
mIDH1 inhibitor = qHTS for Inhibitors of mutant isocitrate dehydrogenase 1 (IDH1): qHTS. Isocitrate dehydrogenase [NADP] cytoplasmic (Homo sapiens), O75874. IDH1-R132H enzyme, NADPH consumption, diaphorase/resazurin fluorescence. Potency, µM (top dose mostly 76.6 µM), actives largely listed as inhibitors. 390,000 tested, 0.093% active; note: nearly all actives have a fitted effect of over 65% in size
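IDH1-R132H (0.5 ug/mL) preincubated 30 min with compound, then NADPH (0.016 mM) and alpha-KG (2 mM) added; 80 min at RT, pH 7.5. Remaining NADPH coupled via diaphorase/resazurin to fluorescence (540/590 nm); concentration-response curves normalized to no-enzyme control.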
A number is an active result; - = inactive; ? = inconclusive; . = not tested or not shown; ! = not active in a repeat; [ ] = dose if it differs, or a comment. Calls come from the whole dose curve; as a rule, active = well fitted curve in the direction sought with a large enough effect; inconclusive = small, poorly fitted or top-dose-only effect, or another doubt; inactive = no such curve, though single readings can be large; an effect the other way counts as inactive or inconclusive.

SMILES	TrxR1 inh	PLK1 PBD inh	Sfp inh	TrxR1 substrate	VDR inhibitor	mIDH1 inhibitor
Cc1ccc2cc(C#N)c(N3CCCC3)nc2c1C	-	-	20µM	-	-	-
CC(C)c1ccc(C2N3CC4(C)CN2CC(c2ccccc2)(C3)C4=O)cc1 (stereo not drawn)	-	.	.	-	-	-
COCCN=c1scc(-c2ccc3c(c2)NC(=O)CO3)n1/N=C(\C)c1ccc(O)cc1	-	-	89.1µM	-	-	-
CSc1cccc(NS(=O)(=O)c2cn(C)cn2)c1	50.1µM	-	-	-	-	-
CCn1nc(C)c(Br)c1C(=O)Sc1ccccc1Cl	-	13.4µM	?	-	?	-
CCCOC(=O)/C(=C\c1ccc([N+](=O)[O-])o1)NC(=O)c1ccccc1	-	-	-	-	-	-
O=C(Nc1ccc(C(=O)O)cc1)/C(=C\c1ccco1)NC(=O)c1ccccc1	-	-	20µM	-	-	-
C=CCSC1=C(C#N)C(c2cccc(OC)c2)CC(=O)N1 (stereo not drawn)	-	-	35µM	-	-	-
CC(=O)c1ccccc1NC(=O)COC(=O)Cc1cccc(C(F)(F)F)c1	-	-	.	-	-	-
Cn1cccc1C(=O)OCC(=O)NC(=O)c1ccc(Cl)cc1	-	-	.	-	-	-
O=C(Nc1ccc2c(c1)OC1(CCCC1)O2)C1CC1	-	27µM	-	-	-	-
Cc1ccc(S(=O)(=O)N(CC(=O)Nc2ccccc2C(=O)O)c2ccccc2C)cc1	-	-	-	-	-	-
Nc1ccccc1C#Cc1ccc([N+](=O)[O-])cc1	-	-	.	-	-	-
O=C(COc1ccccc1C(=O)Nc1ccccc1)NCCCCc1ccccc1	-	.	.	-	.	.
COc1ccc(N2CC(C(=O)Nc3nnc(SCC(=O)c4ccccc4)s3)CC2=O)cc1 (stereo not drawn)	-	-	28µM	-	-	-
CN=c1scc(C)n1/N=C/c1ccc(O)c(O)c1O	?	6.7µM	25.1µM	-	-	-
CCOC(=O)c1c(-c2ccco2)csc1NC(=O)COC(=O)c1cnccn1	?	-	.	-	-	-
COc1ccc2c(c1)Cc1sc(NC(=O)c3cccs3)nc1-2	-	-	25µM	-	-	-
Cc1cnc(=O)[nH]c1SCc1ccccc1F	-	-	-	-	-	-
Oc1ccccc1C(Nc1nccs1)c1ccc2cccnc2c1O (stereo not drawn)	?	?	-	-	-	-
COC(=O)C[C@H]1c2ccccc2C2=C(C[C@@H](C)[C@H]3C(=O)N(c4ccccc4)C(=O)[C@@H]23)N1C(=O)OC	.	.	-	.	.	.
O=C(O)COc1ccc(Br)cc1/C=C1/SC(=O)N(CC(=O)N2CCCC2)C1=O	?	-	-	-	?	-
COc1ccc(CNC(=O)CN2C(=O)CCCc3ccccc32)cc1	-	.	.	-	-	-
O=C(C[n+]1cc(Br)cc(Br)c1)c1ccc2c(c1)CCCC2	-	.	.	-[0.0914 µM]	.	.
O=C(COC(=O)/C=C/c1ccco1)Nc1ncc(C(F)(F)F)cc1Cl	?	-	40µM	-	-	-
SMILES	TrxR1 inh	PLK1 PBD inh	Sfp inh	TrxR1 substrate	VDR inhibitor	mIDH1 inhibitor
CCC(NC(=O)CCc1ccccc1)c1ccccc1 (stereo not drawn)	-	-	-	-	89µM	-
O=C(O)Cc1c[nH]c2ccc(O)cc12	10.6µM!	-	.	-	50.1µM!	-
Cn1c(N)c(C(=O)COC(=O)CC(NC(N)=O)c2ccc(Cl)cc2)c(=O)n(C)c1=O (stereo not drawn)	-	-	.	-	-	-
CCOC(=O)c1c(-c2ccc(F)cc2)csc1NC(=O)C1CCCO1 (stereo not drawn)	-	27µM	22µM	-	?	-
Cc1nc2c(C)cccc2cc1C(=O)N/N=C/c1ccc(C(=O)O)cc1	-	29.9µM	-	-	-	-
O=C(C[N+]12CCCc3cccc(c31)CCC2)c1ccc(Cl)c2ccccc12	-	.	.	-	.	.
COc1ccc(N(C(=O)c2ccco2)C(C(=O)NC2CCCC2)c2ccncc2)cc1OC (stereo not drawn)	-	-	-	-	-	-
CC(Nc1nc(Nc2ccc(F)cc2)nc(SCC(N)=O)n1)c1ccccc1 (stereo not drawn)	-	-	-	-	-	-
Cc1ccc(NC(=O)Cn2cnc3sc(C(=O)O)c(C)c3c2=O)cc1Cl	-	.	.	-	-	-
Nc1cc(S(=O)(=O)O)cc([N+](=O)[O-])c1O	-	?	79µM	-	-	-
COc1ccc(-c2ccc(OC)cc2)cc1	-	-	-	-	-	-
CSc1nc(-c2ccco2)nn1S(=O)(=O)c1ccc(C)cc1	-	?	45µM	-	?	-
CCOC(=O)/C=C1\CC(C(=O)OCC)Oc2ccccc21 (stereo not drawn)	-	-	-	-	-	-
COc1cccc(/C=C(\C#N)C(=O)Nc2ccc(NC(C)=O)cc2)c1OC	-	.	.	-	-	-
CCN(CC(=O)Nc1c(F)cccc1F)C(=O)CCN1C(=O)C2CCCCC2C1=O (stereo not drawn)	-	-	.	-	-	-
O=C(NCc1ccc2c(c1)OCO2)C(=O)NCC1OCCCN1S(=O)(=O)c1cc(F)ccc1F (stereo not drawn)	-	-	-	-	-	-

Screening results (PubChem)
